A short description of assay [1]: compound effects on lung adenocarcinoma cell viability – A549, calcein-AM fluorescence, 48 h, basal, profiling panel (AID 1162). Note: test concentration not given here. The following applies: higher = more signal.
Assay [2] can be described thus: compound effects on differentiated 3T3-L1 adipocyte viability – cell-based, 3T3-L1 adipocytes, calcein-AM fluorescence, 48 h, basal, profiling panel (AID 1163). Note: test concentration not given here. The conditions noted are these: 3T3-L1 adipocytes viability, higher = more signal.
The nature of assay [3]: compound effects on hepatocellular carcinoma cell viability – HepG2, calcein-AM fluorescence, 48 h, basal, profiling panel (AID 1164). Note: test concentration not given here. The conditions noted are these: higher = more signal.
A short description of assay [4]: compound effects on multiple myeloma cell viability – MM1S, calcein-AM fluorescence, 48 h, basal, profiling panel (AID 1165). Note: test concentration not given here. The conditions noted are these: higher = more signal.
Assay [5] in a line: calcein-AM signal in unstimulated myeloma cells – cell-based, calcein-AM fluorescence, 48 h, PK04 Diversity Set, profiling panel (AID 1166).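 Note: cells grown under basal conditions without added stimulus; test concentration not given here.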 The following applies: RPMI8226 myeloma viability, higher = more signal.
The nature of assay [6]: JC-1 mitochondrial signal, unstimulated HepG2 cells – cell-based, JC-1 fluorescence, 24 h, 100 nL compound, profiling panel (AID 1167). Note: test concentration not given here. The following applies: HepG2 mitochondrial potential, higher = more signal.
A short description of assay [7]: JC-1 mitochondrial signal, unstimulated adipocytes – cell-based, JC-1 fluorescence, 3T3-L1 adipocytes, 24 h, 100 nL compound, profiling panel (AID 1168). Note: test concentration not given here. The conditions noted are these: JC-1 mitochondrial fluorescence, higher = more signal, called active from +8 up or from −8 down.
A short description of assay [8]: JC-1 mitochondrial signal, unstimulated myeloma cells – cell-based, JC-1 fluorescence, RPMI8226, 24 h, 100 nL compound, profiling panel (AID 1169). Note: test concentration not given here. The following applies: JC-1 mitochondrial potential fluorescence, higher = more signal.
Assay [9] in a line: JC-1 mitochondrial signal, unstimulated MM1S myeloma – cell-based, JC-1 fluorescence, 24 h, 100 nL compound, profiling panel (AID 1170). Note: test concentration not given here. The following applies: MM1S mitochondrial potential, higher = more signal.
Assay [10] is described as follows: resazurin metabolic signal in A549 cells – cell-based, resazurin fluorescence, 24 h, PK04 Diversity Set, profiling panel (AID 1171). Note: test concentration not given here. The following applies: A549 viability, higher = more signal, called active from +8 up or from −8 down. (In general: The colour change of resazurin is a common sign of viable cells or microbes.)
Assay [11] in a line: resazurin metabolic signal in HepG2 cells – cell-based, resazurin fluorescence, 24 h, PK04 Diversity Set, profiling panel (AID 1172). Note: test concentration not given here. The following applies: HepG2 viability, higher = more signal.
Assay [12] is described as follows: budding yeast growth changes without added modifier – OD600, strain BY4716, 24 h, basal condition, primary screen (AID 1173). The conditions noted are these: S. cerevisiae BY4716 growth, OD600, 24 h; higher = more signal, called active from +8 up or from −8 down.
A short description of assay [13]: viability profiling in MM1S myeloma cells – cell-based, resazurin fluorescence, basal, 24 h, PK04 Diversity Set, profiling panel (AID 1174). Note: test concentration not given here. The following applies: higher = more signal, called active from +8 up or from −8 down.
The target of assay [14] is Dihydroorotate dehydrogenase (quinone), mitochondrial (Plasmodium falciparum (isolate 3D7)) (UniProt Q08210). Description: inhibition of P. falciparum DHODH – biochemical, C-terminal His tag, absorbance 600 nm, primary screen (AID 1175).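 Note: recombinant parasite enzyme with a five histidine tag at its C terminus; test concentration not given here.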 The conditions noted are these: PfDHODH enzyme, DCIP absorbance 600 nm; higher = more signal, called active from +8 up or from −8 down.
Chain of Dihydroorotate dehydrogenase (quinone), mitochondrial (Plasmodium falciparum (isolate 3D7)) (Q08210 whole entry, looked up): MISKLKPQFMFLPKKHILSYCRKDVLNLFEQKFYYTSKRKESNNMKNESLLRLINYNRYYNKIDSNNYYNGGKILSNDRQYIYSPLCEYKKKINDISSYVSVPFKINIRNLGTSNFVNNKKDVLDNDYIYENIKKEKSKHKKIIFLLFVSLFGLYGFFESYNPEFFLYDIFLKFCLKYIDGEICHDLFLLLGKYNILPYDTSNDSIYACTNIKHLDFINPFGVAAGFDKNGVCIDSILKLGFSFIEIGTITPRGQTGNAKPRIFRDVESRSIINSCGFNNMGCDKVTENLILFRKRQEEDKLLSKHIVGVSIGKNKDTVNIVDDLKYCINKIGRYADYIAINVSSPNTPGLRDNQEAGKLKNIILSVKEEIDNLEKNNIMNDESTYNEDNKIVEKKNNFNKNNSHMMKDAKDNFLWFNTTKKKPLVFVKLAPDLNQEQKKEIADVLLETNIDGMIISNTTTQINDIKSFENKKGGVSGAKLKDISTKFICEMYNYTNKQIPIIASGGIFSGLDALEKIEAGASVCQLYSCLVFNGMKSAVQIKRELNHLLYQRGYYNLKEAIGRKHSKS

Assay [15] in a line: inhibition of PAO1 biofilm formation – strain PAO1, LB-PBS medium, absorbance 600 nm, primary screen (AID 1176). Note: test concentration not given here. The following applies: P. aeruginosa PAO1 growth/biofilm, A600, 12 h; higher = more signal.
The nature of assay [16]: growth modulation of vineyard yeast isolate – strain RM11-1a, OD600, basal, 24 h, primary screen (AID 1177).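 Note: cultures grown under basal conditions with no added stressor; test concentration not given here.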 The following applies: S. cerevisiae RM11-1a growth, OD600, 24 h; higher = more signal, called active from +8 up or from −8 down.
Assay [17] in a line: growth of efflux-deficient E. coli DRC39 – strain DRC39, OD650, 24 h, E. coli filamentation inducers, primary screen (AID 1178).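 Note: growth measured as culture turbidity by optical density at 650 nm; test concentration not given here.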 The conditions noted are these: E. coli DRC39 acrAB, higher = more signal, called active from +8 up or from −8 down.
Assay [18] is described as follows: growth of efflux-deficient E. coli DRC39 – strain DRC39, OD650, 48 h, E. coli filamentation inducers, primary screen (AID 1179).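 Note: screen aims at cell division blockers that make cells filament.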 The following applies: E. coli DRC39 delta-acrAB growth, higher = more signal, called active from +8 up or from −8 down.
A short description of assay [19]: viability profiling in RPMI8226 myeloma cells – cell-based, resazurin fluorescence, basal, 24 h, PK04 Diversity Set, profiling panel (AID 1180).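 Note: RPMI8826 multiple myeloma cell line at 5000 cells per well; test concentration not given here.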 The following applies: higher = more signal.
Assay [20] concerns the target E3 ubiquitin-protein ligase XIAP (Homo sapiens) (UniProt P98170). The assay can be described thus: small molecules binding XIAP protein – biophysical, small-molecule microarray, fluorescence 635 nm, primary screen (AID 1181).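 Note: score merges 667 nm emission and signal to noise over triplicate slides.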 The conditions noted are these: higher = more signal.

Activity calls are given as the source filed them. Unless noted, the rule behind the calls is not given here.

Chain of E3 ubiquitin-protein ligase XIAP (Homo sapiens) (P98170 whole entry, looked up): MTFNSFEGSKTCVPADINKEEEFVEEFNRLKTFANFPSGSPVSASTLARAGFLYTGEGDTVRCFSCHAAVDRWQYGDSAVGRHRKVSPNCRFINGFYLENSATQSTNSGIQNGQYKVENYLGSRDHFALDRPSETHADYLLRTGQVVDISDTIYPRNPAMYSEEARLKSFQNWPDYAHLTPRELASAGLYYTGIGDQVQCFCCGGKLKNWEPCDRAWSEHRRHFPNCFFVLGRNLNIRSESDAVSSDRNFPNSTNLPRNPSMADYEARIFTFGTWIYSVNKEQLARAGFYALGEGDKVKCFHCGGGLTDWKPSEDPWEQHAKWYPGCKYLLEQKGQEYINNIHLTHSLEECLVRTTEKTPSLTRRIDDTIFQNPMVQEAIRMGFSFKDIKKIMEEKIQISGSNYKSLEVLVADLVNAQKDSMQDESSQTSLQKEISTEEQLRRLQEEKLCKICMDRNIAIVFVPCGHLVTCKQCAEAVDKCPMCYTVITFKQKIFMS

Take `COCCOC(=O)N1C(=O)[C@@]2(c3cc(C#CCC(C(=O)OC)C(=O)OC)ccc31)[C@H](C(=O)N1CCN(c3ncccn3)CC1)[C@H]1C(=O)O[C@H](c3ccccc3)[C@H](c3ccccc3)N1[C@@H]2c1ccc(OCCO)cc1`: the z-score in assay [1] is 1.68; in assay [2], 1.02; in assay [3], 0.674; in [4] it was 0.65; in assay [5], 1.21; in [6], -0.656. Also, the z-score in assay [7] is 1.86 (inactive); in assay [8], -0.303; in assay [9], -1.16; in assay [10], 0.665 (inactive); in assay [11], 1.36; in assay [12] it was 0.539 (inactive). Moreover, the z-score in [13] is 0.724 (inactive); in assay [15], 3.48 (inactive); in assay [16], 1.84 (inactive); in assay [17] it was 0.272 (inactive); in assay [18], 0.106 (inactive); in assay [19], 1.32. Moreover, the composite z-score is -0.432 (inactive) in assay [14] and 0.0838 in assay [20].
On to `CCCCCN1CC=CC23O[C@@H]4/C=C\CCC(C)OC(=O)C4[C@H]2C(=O)N(CCCCCO)[C@@H]3C1=O` (stereo not given in full), for which the z-score in assay [1] was -0.213; in assay [2], 1.56; in assay [3], 0.167; in assay [4] it was 0.599; in assay [5] it was -0.0704; in [6], -0.356. The z-score is 0.637 (inactive) in assay [7]; -0.982 in assay [8]; -0.617 in assay [9]; 0.475 (inactive) in [10]; 0.58 in assay [11]; -1.12 (inactive) in assay [12]. The z-score in assay [13] was 0.699 (inactive); in assay [15], 0.357 (inactive); in [16], -1.01 (inactive); in assay [17] it was 0.683 (inactive); in [18], 0.389 (inactive); in [19] it was 0.522. For the same compound, the composite z-score in assay [14] is 0.121 (inactive); in assay [20] it was -0.144.
Take `COCCOC(=O)N1C(=O)[C@@]2(c3ccccc31)[C@H](C(=O)Nc1nc3ccccc3s1)[C@H]1C(=O)O[C@H](c3ccccc3)[C@H](c3ccccc3)N1[C@@H]2c1ccc(OCCO)cc1`: the z-score in [1] is -0.257; in assay [2] it was 1.73; in assay [3], -1.23; in [4], -2.13; in assay [5] it was -1.62; in [6], -3.14. Further, the z-score in assay [7] was 1.68 (inactive); in [8], -0.806; in [9] it was -1.57; in [10] it was 0.18 (inactive); in assay [11], 0.353; in assay [12], 1.42 (inactive). For the same compound, the z-score in assay [13] is -0.477 (inactive); in [15], 3.49 (inactive); in assay [16], 1.75 (inactive); in [17], 0.0253 (inactive); in assay [18], -0.383 (inactive); in [19], -0.162. In addition, the values for the composite z-score in assay [14] and in [20] were -0.691 (inactive) and 0.0641, respectively.
With `Cc1ccccc1C(O)C1C=CC2C(=O)N(C)C(=O)C2N1Nc1ccccc1` (stereo not given), the z-score was 0.262 in assay [1]; -1.23 in [2]; -0.284 in assay [3]; -0.143 in assay [4]; -0.272 in assay [5]; -1.96 in assay [6]. Also, the z-score in assay [7] is -1.19 (inactive); in assay [8], -0.317; in assay [9], -0.00815; in assay [10] it was -0.621 (inactive); in assay [11], -1.19; in [12], -0.532 (inactive). Further, the z-score is -1.32 (inactive) in [13]; 1.07 (inactive) in assay [15]; -0.547 (inactive) in [16]; -0.688 (inactive) in assay [17]; -0.611 (inactive) in assay [18]; -1.61 in assay [19]. Besides, the composite z-score is -0.513 (inactive) in assay [14] and 0.179 in [20].
For the compound `CC(=O)NCCCC[C@@H]1NC(=O)[C@H]2C[C@@H](C(=O)NCCCCCC[N+](C)(C)C)[C@@H](c3cccc(OCCO)c3)N2C1=O`, the z-score in assay [1] is -0.144; in [2], 1.14; in [3], -0.827; in assay [4] it was 0.385; in [5], -0.418; in assay [6], -1.44. For the same compound, the z-score in [7] is 0.326 (inactive); in [8] it was -0.135; in assay [9], -0.872; in assay [10], 0.925 (inactive); in assay [11] it was 1.04; in assay [12], -0.458 (inactive). Also, the z-score is 0.56 (inactive) in assay [13]; 3.45 (inactive) in assay [15]; -0.718 (inactive) in assay [16]; -0.47 (inactive) in [17]; -0.711 (inactive) in assay [18]; 0.0647 in [19]. Besides, the composite z-score was -1.75 (inactive) in [14] and 0.0871 in [20].
As for `[N-]=[N+]=Nc1ccccc1[C@H]1OC(c2ccc(OCCCO)cc2)=N[C@@]1(CCS(=O)(=O)c1ccccc1)C(=O)O`, the z-score in assay [1] was 0.318; in [2], 1.69; in assay [3], -0.0825; in assay [4], -1.42; in assay [5] it was 0.682; in assay [6] it was -3.45. The z-score in [7] is -1.65 (inactive); in assay [8], 0.0104; in [9], -0.0976; in [10] it was 0.315 (inactive); in assay [11] it was 0.181; in assay [12], -1.65 (inactive). Moreover, the z-score in assay [13] was 0.169 (inactive); in [15] it was -0.319 (inactive); in assay [16], -0.0777 (inactive); in assay [17] it was 2.08 (inactive); in assay [18] it was 0.499 (inactive); in [19], 0.438. Besides, the composite z-score is 0.737 (inactive) in [14] and 0.143 in [20].
Regarding `O=C1c2ccccc2[C@@]2(Cc3ccccc3N(Cc3ccccc3)C2=O)[C@H](c2ccc(CO)cc2)N1C1CCCCC1`, the z-score was -0.774 in [1]; -0.752 in [2]; -0.466 in assay [3]; -0.144 in assay [4]; -0.977 in assay [5]; -0.689 in [6]. The z-score in assay [7] is 0.604 (inactive); in assay [8], -0.582; in assay [9], -1.32; in [10], -0.022 (inactive); in assay [11], 0.281; in assay [12], 1.61 (inactive). For the same compound, the z-score in [13] was -0.242 (inactive); in assay [15], 0.407 (inactive); in assay [16], 1.57 (inactive); in assay [17], 0.281 (inactive); in [18], 0.256 (inactive); in assay [19] it was -0.0776. For the same compound, the composite z-score in assay [14] was -11.6 (active); in [20] it was -0.239.
In the case of `COC(=O)[C@@]1(Cc2ccccc2)N=C(c2ccc(OCCCO)cc2)O[C@H]1c1ccccc1N=[N+]=[N-]`, the z-score in assay [1] is 0.119; in [2], 0.113; in assay [3], -2.06; in [4], -3.35; in assay [5], -4.04; in [6] it was 1.12. The z-score in assay [7] was -0.528 (inactive); in [8], -1.11; in [9] it was -0.896; in [10], -1.83 (inactive); in assay [11], -0.914; in [12], 0.0975 (inactive). Moreover, the z-score in assay [13] is -2.58 (inactive); in assay [15] it was 1.49 (inactive); in [16], 1.57 (inactive); in assay [17], 0.368 (inactive); in [18], 0.752 (inactive); in [19] it was -2.93. The values for the composite z-score in assay [14] and in assay [20] were 0.0308 (inactive) and 0.723, respectively.
As to `Cc1ccc(S[C@]2(C(=O)NCc3ccccc3)CC(=O)N(Cc3ccccc3Cl)[C@@H]2c2ccc(CO)cc2I)cc1`, the z-score is 0.34 in [1]; 1.13 in assay [2]; -0.0653 in assay [3]; -1.73 in [4]; -1.65 in [5]; -0.44 in assay [6]. Besides, the z-score in [7] was 0.376 (inactive); in [8] it was -0.0557; in assay [9] it was -2.15; in [10] it was 1.6 (inactive); in assay [11], 1.21; in assay [12], -3.45 (inactive). The z-score in assay [13] is -3.03 (inactive); in assay [15], 0.531 (inactive); in [16], -1.07 (inactive); in assay [17], 0.321 (inactive); in assay [18], 0.439 (inactive); in [19] it was -2.02. The composite z-score in [14] was -1.82 (inactive); in [20] it was -0.136.

The record behind these values is PubChem BioAssay.
